Here are results for five molecules from PubChem BioAssay.

Activity calls are given as the source filed them.

Assay [1] can be described thus: binders of probe aFSTL3 on microarray, primary screen, stem cell growth factor project, biochemical, small-molecule microarray, fluorescence 635/667 (AID 1064).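 Also: measures binding of the biotinylated anti-FSTL3 antibody to printed compounds.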 Conditions: higher = more signal.
A short description of assay [2]: binders from COS7 lysate, DM2A8 probe, primary screen, torsin A project, cell lysate, small-molecule microarray, fluorescence 635/667 (AID 1065). Conditions: higher = more signal, COS7 lysate expressing mutant human TOR1A.
Assay [3] is described as follows: binders of probe aFGF2 on microarray, primary screen, stem cell growth factor project, biochemical, small-molecule microarray, fluorescence 635/667 (AID 1067).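 Also: measures binding of biotinylated aFGF2 protein to printed compounds on slides; z-score merges feature fluorescence and signal-to-noise across triplicate slides.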 The conditions noted are these: higher = more signal.
Assay [4] can be described thus: binders of probe aFGF10 on microarray, primary screen, stem cell growth factor project, biochemical, small-molecule microarray, fluorescence 635/667 (AID 1071).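 Also: score merges 667 nm spot intensity and signal to noise from triplicate slides.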 The conditions noted are these: higher = more signal.
The target of assay [5] is Neurogenic locus notch homolog protein 2 (Homo sapiens) (UniProt Q04721). Nature of the assay: Notch2 binders on small-molecule microarrays, primary screen, biochemical, small-molecule microarray, 635 nm fluorescence, stem cell growth factors (AID 1073). The conditions noted are these: Notch2 binding, higher = more signal.
Assay [6] concerns the target Pro-neuregulin-1, membrane-bound isoform (Homo sapiens) (UniProt Q02297). The experiment in a line: NRG1 binders on small-molecule microarrays, primary screen, psychiatric disease protein project, biochemical, small-molecule microarray, fluorescence 635/667 (AID 1075).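 Also: score combines 667 nm spot fluorescence with signal to noise.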 The conditions noted are these: NRG1 binding, 635 nm fluorescence, higher = more signal.
Assay [7] has as its system Neuregulin-1 EGF-like domain. Nature of the assay: binders of neuregulin-1 EGF-like domain, primary screen, biochemical, small-molecule microarray, 635 nm fluorescence (AID 1081).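 Also: binding of the protein to compounds printed on small-molecule microarray slides.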 Conditions: small-molecule microarray binding, higher = more signal.
A short description of assay [8]: FRG1 promoter luciferase signal modulators, primary screen, FRG1 inhibition for FSHD, cell-based, C2C12 myotubes, firefly/Renilla luciferase, luminescence (AID 1084). The conditions noted are these: higher = more signal, called active from +8 up or from −8 down.
Assay [9] can be described thus: binders of probe aFST on microarray, primary screen, stem cell growth factor project, biochemical, small-molecule microarray, fluorescence 635/667 (AID 1086).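 Also: score merges 667 nm fluorescence with signal-to-noise of each printed compound spot.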 The conditions noted are these: higher = more signal.
The nature of assay [10]: binders of probe aHhip on microarray, primary screen, stem cell growth factor project, biochemical, small-molecule microarray, fluorescence 635/667 (AID 1087).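 Also: score merges spot fluorescence at 667nm with spot signal to noise ratio.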 Conditions: higher = more signal.
The subject of assay [11] is PRMT1 (protein arginine N-methyltransferase 1). The experiment in a line: PRMT1 binders on small-molecule microarrays, primary screen, biochemical, small-molecule microarray, 635 nm fluorescence (AID 1088).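 Also: binding of Prmt1 protein to compounds spotted on small-molecule microarray slides.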 The conditions noted are these: small-molecule microarray binding, higher = more signal.
The nature of assay [12]: yeast growth modulation, basal conditions, primary screen, YJM789 clinical isolate, OD600, 24 h (AID 1089).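 Also: growth of clinical yeast isolate S. cerevisiae YJM 789 seeded 1000 cells per well; test concentration not given here.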 The conditions noted are these: S. cerevisiae YJM789 growth, higher = more signal, called active from +8 up or from −8 down.
Assay [13] is described as follows: fission yeast growth modulation, primary screen, strain 972, OD600, 24 h, no modulator (AID 1090).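 Also: basal condition with compound alone and no growth modifier present; test concentration not given here.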 The conditions noted are these: S. pombe 972 growth, higher = more signal, called active from +8 up or from −8 down.
Assay [14] in a line: S. cerevisiae growth modulation with rapamycin, primary screen, strain BY4716, OD600, 96 h (AID 1091). Also: test concentration not given here. Conditions: higher = more signal, called active from +8 up or from −8 down.
Assay [15] deals with Torsin-1A-interacting protein 2 (Homo sapiens) (UniProt Q8NFQ8). The experiment in a line: LULL1 binders on small-molecule microarray, primary screen, cell lysate, human LULL1 lysate, 635/667 nm fluorescence (AID 1092).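 Also: probe is lysate of COS7 cells overexpressing human LULL1; score merges per-feature 667 nm fluorescence with signal-to-noise.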 Conditions: hLULL1 lysate binding, 635 nm fluorescence, higher = more signal.
A short description of assay [16]: E. coli growth modulation, two-sided OD650, primary screen, E. coli filamentation project, strain DRC41, 24 h (AID 1093).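 Also: MC1000 strain lacking acrAB efflux and sulA so SOS filamentation is blocked; test concentration not given here.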 The conditions noted are these: OD650, 24 h, higher = more signal, called active from +8 up or from −8 down.
Assay [17] is described as follows: small-molecule microarray binders of probe aLefty2, primary screen, biochemical, biotinylated probe, 635/667 nm fluorescence (AID 1094).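 Also: score merges spot fluorescence near 667 nm with spot signal-to-noise ratio.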 Conditions: higher = more signal.
In assay [18] the test system is Noggin (protein binding on small-molecule microarray). Nature of the assay: Noggin binders on small-molecule microarray, primary screen, biochemical, 635/667 nm fluorescence (AID 1095).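 Also: score merges 667 nm feature fluorescence with signal to noise over triplicate slides.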 Conditions: 635 nm fluorescence, higher = more signal.
For assay [19], the target named is Neurogenic locus notch homolog protein 3 (Homo sapiens) (UniProt Q9UM47). The experiment in a line: NOTCH3 binders on small-molecule microarray, primary screen, biochemical, 635/667 nm fluorescence (AID 1096). Conditions: NOTCH3 binding, 635 nm fluorescence, higher = more signal.
Assay [20] is described as follows: small-molecule microarray binders of probe aEGFR, primary screen, biochemical, biotinylated probe, 635/667 nm fluorescence (AID 1097).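 Also: probe is a biotinylated anti-EGFR antibody binding compounds printed on slides; score combines fluorescence near 667 nm and signal to noise of each spot.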 Conditions: higher = more signal.

Sequence of Torsin-1A-interacting protein 2 (Homo sapiens) (Q8NFQ8 whole entry, looked up): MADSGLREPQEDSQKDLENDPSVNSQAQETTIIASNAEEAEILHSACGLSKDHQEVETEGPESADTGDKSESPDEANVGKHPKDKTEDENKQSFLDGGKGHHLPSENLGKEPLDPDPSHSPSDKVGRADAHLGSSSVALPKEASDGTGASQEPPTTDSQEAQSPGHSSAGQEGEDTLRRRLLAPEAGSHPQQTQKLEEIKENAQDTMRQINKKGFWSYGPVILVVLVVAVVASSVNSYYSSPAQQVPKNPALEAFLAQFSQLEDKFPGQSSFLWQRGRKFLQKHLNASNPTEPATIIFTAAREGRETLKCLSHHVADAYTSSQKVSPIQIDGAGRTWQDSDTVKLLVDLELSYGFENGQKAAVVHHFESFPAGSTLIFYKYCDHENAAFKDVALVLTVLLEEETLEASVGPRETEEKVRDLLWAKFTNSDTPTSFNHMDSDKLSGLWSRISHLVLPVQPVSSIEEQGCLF
Sequence of Pro-neuregulin-1, membrane-bound isoform (Homo sapiens) (Q02297 whole entry, looked up, the tested form may be a part, canonical isoform): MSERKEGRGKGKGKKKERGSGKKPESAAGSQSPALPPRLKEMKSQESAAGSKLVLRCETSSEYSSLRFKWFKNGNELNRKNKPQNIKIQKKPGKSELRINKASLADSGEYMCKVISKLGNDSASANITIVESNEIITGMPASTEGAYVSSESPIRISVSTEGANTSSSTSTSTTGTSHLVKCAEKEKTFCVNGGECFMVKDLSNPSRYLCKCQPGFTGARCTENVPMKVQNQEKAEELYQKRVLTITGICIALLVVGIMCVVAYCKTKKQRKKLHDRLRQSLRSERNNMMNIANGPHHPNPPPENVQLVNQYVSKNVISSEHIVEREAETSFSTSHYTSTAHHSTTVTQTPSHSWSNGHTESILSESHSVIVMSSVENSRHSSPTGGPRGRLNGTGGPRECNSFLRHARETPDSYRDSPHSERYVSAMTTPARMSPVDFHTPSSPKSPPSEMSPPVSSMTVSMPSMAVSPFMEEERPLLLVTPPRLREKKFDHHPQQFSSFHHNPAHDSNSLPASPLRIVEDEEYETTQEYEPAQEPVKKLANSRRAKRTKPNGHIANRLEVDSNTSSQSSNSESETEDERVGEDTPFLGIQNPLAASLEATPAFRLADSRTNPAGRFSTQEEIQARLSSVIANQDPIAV
Sequence of Neurogenic locus notch homolog protein 2 (Homo sapiens) (Q04721 whole entry, looked up, canonical isoform): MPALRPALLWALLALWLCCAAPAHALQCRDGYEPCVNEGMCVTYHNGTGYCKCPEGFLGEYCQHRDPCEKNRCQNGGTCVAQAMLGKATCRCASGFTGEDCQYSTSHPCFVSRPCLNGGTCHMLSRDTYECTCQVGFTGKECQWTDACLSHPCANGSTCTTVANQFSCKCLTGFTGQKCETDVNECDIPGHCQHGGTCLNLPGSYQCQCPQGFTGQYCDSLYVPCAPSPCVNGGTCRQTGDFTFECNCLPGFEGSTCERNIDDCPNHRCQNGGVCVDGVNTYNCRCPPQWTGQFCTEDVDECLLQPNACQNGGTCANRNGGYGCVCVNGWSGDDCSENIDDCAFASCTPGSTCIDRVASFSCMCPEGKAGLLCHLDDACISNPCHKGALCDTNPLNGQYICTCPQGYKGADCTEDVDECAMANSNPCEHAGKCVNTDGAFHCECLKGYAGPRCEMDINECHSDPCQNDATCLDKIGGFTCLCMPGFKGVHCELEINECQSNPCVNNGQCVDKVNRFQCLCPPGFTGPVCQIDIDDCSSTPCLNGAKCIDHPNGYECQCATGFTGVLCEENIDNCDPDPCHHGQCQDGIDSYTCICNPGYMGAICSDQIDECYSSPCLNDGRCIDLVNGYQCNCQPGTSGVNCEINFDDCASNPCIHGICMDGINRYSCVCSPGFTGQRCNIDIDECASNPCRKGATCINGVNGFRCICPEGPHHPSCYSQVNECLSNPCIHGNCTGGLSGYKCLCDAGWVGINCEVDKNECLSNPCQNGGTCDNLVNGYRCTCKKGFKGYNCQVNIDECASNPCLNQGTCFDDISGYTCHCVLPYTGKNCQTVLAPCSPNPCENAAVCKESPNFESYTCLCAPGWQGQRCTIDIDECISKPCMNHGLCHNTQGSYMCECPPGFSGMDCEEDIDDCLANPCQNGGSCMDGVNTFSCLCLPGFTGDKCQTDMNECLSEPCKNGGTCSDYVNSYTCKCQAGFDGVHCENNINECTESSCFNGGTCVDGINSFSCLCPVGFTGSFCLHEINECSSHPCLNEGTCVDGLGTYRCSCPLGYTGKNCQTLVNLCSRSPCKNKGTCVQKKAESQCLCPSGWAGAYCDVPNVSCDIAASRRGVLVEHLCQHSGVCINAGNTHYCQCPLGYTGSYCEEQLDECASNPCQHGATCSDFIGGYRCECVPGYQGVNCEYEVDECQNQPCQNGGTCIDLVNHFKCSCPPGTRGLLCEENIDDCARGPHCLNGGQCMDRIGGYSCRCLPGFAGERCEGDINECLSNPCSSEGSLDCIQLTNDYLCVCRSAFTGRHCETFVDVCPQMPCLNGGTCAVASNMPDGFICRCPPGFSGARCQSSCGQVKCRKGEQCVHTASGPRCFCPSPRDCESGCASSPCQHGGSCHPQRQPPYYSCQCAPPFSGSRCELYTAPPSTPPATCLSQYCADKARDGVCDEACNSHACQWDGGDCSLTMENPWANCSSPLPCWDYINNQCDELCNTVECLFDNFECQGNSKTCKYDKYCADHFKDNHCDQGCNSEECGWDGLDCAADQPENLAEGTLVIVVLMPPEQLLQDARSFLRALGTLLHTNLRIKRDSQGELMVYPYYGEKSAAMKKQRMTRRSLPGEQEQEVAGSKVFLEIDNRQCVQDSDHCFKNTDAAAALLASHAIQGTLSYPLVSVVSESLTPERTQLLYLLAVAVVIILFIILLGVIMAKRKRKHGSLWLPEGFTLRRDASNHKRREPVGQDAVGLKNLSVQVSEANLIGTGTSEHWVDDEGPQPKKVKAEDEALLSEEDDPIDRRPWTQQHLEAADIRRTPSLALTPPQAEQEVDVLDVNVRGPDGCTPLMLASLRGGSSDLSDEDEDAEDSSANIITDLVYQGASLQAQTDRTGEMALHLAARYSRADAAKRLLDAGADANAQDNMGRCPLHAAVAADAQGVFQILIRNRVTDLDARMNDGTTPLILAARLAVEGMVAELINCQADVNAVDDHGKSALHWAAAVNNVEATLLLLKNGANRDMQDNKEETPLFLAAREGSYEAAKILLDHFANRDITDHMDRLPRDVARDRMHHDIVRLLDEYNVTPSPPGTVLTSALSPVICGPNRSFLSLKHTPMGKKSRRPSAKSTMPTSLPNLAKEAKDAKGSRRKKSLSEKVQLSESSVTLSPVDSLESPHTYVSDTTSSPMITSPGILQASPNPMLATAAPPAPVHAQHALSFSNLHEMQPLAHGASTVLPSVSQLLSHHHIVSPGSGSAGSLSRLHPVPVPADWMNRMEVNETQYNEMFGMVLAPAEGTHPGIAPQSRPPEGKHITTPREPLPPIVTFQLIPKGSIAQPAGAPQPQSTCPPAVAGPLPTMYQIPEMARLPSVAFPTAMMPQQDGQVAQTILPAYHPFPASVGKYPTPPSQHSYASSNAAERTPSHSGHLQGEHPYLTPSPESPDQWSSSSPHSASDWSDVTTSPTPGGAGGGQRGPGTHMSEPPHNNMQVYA

Consider `CO[C@H]1COC(=O)[C@H](CCSC)NC(=O)CC=C[C@@H](C)[C@H](OC)COC(=O)[C@@H](OCc2ccccc2)C=C[C@@H]1C`, for which the composite z-score in assay [1] is -0.459; in assay [2] it was 0.633; in assay [3], -0.188; in assay [4] it was 0.227; in [5], 0.133; in [6], -0.388. Also, the composite z-score in assay [7] was 0.597; in assay [9], -0.276; in [10] it was -0.134; in assay [11], 1.56; in assay [15] it was -1.05; in assay [17] it was -0.0131. The composite z-score in assay [18] is 1.39; in assay [19], 0.472; in assay [20] it was -0.0531. For the same molecule, the z-score in assay [8] was 0.306 (inactive); in [12], -0.772 (inactive); in assay [13] it was -0.282 (inactive); in assay [14] it was -1.65 (inactive); in assay [16], -0.317 (inactive).

As for `O=C1C[C@@H](O)[C@@H](O)[C@@H]2[C@@H]3C(=O)N(Cc4ccccc4)C(=O)[C@@H]3CC[C@H]12`, the composite z-score is -0.344 in assay [1]; 0.49 in assay [2]; -0.129 in assay [3]; 0.339 in assay [4]; 0.438 in assay [5]; 0.235 in assay [6]. The composite z-score in assay [7] is 0.632; in assay [9], 0.256; in [10] it was 0.0053; in assay [11] it was -0.326; in assay [15] it was -0.14; in assay [17], -0.107. Besides, the composite z-score in assay [18] is 0.497; in assay [19], 0.545; in assay [20], -0.0171. For the same molecule, the z-score in assay [8] is -0.725 (inactive); in [12] it was 0.179 (inactive); in [13], -0.253 (inactive); in assay [14] it was -0.138 (inactive); in assay [16] it was -0.188 (inactive).

Regarding `CCN1C(=O)[C@H]2[C@H]3[C@H](O)[C@H](O)CC(=NO[C@@H]4O[C@H](COC(C)=O)[C@@H](OC(C)=O)[C@H](OC(C)=O)[C@H]4OC(C)=O)[C@@H]3CC[C@H]2C1=O`, the composite z-score is -0.665 in assay [1]; 0.588 in assay [2]; -0.0319 in assay [3]; 0.794 in [4]; 0.948 in assay [5]; 0.357 in assay [6]. Besides, the composite z-score was 1 in assay [7]; 0.054 in assay [9]; -0.0994 in assay [10]; 1.29 in assay [11]; 1.05 in assay [15]; 0.015 in [17]. In addition, the figures for the composite z-score in assay [18], in assay [19] and in assay [20] were 0.597, 1.03 and 0.0091, respectively. The z-score in assay [8] is 0.186 (inactive); in assay [12] it was 0.461 (inactive); in assay [13], 0.208 (inactive); in assay [14], 0.47 (inactive); in assay [16] it was 1.16 (inactive).

For `Cc1ccc(S(=O)(=O)N[C@@H]2COC(=O)CC=C[C@@H](C)[C@H](NS(=O)(=O)c3ccc(C)cc3)COC(=O)[C@H](C)NC(=O)CC=C[C@H]2C)cc1`, the composite z-score in assay [1] was 0.166; in assay [2], 0.264; in assay [3], -0.11; in assay [4], -0.0539; in assay [5], -1.12; in assay [6], -0.921. Besides, the composite z-score in assay [7] was -0.744; in assay [9] it was -0.18; in [10], -0.216; in assay [11], -0.287; in assay [15], -0.865; in assay [17], -0.291. Besides, the composite z-score in [18] was 0.354; in assay [19], -0.632; in assay [20], -0.16. Also, the z-score was -0.138 (inactive) in assay [8]; -0.0073 (inactive) in assay [12]; 0.13 (inactive) in assay [13]; 0.147 (inactive) in assay [14]; 0.715 (inactive) in [16].

With `CCOC(=O)CCN1C(=O)[C@H]2[C@H]3[C@H](O)[C@H](O)CC(=O)[C@@H]3CC[C@H]2C1=O`, the composite z-score in [1] was -0.577; in assay [2], 0.125; in assay [3], -0.16; in assay [4], 0.832; in assay [5], 0.916; in assay [6], 0.102. Besides, the composite z-score in [7] is 0.482; in [9], 0.658; in assay [10], -0.27; in assay [11] it was 0.58; in assay [15], 0.846; in assay [17], -0.198. Besides, the composite z-score was 0.589 in [18], 0.738 in [19] and 0.0004 in assay [20]. Besides, the z-score in assay [8] was -0.407 (inactive); in assay [12], -0.0366 (inactive); in [13], -0.267 (inactive); in assay [14], -0.0766 (inactive); in assay [16] it was -0.353 (inactive).
